According to PubChem BioAssay AID588335 (The Scripps Research Institute Molecular Screening Center, 2011):
The campaign covered roughly 360,000 compounds. About 4,500 (1.2%) were called active. No stated cut-off is given here; in the data, active means inhibition above about 30%; inactive means the rest. The full list was thinned out, with actives kept by preference.

Test: GDH-TPI coupling enzyme inhibitors, primary screen, artefact control for M. tuberculosis FBA inhibitor project, biochemical, absorbance, full deck (AID 588335);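 further: 0% = DMSO wells and 100% = wells lacking the enzyme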
Conditions: GDH-TPI coupled enzyme counterscreen, NADH absorbance; at 4.8 µM; stronger effect = higher value

| Compound | inhibition |
| --- | --- |
| Cc1ccc(S(=O)(=O)N2CCCC2CO)cc1 (stereo not drawn) | -4.78% (inactive) |
| CNC(=O)c1csc(Cc2c(Cl)sc3ccc(Cl)cc23)n1 | -5.66% (inactive) |
| c1ccc2[nH]c(-c3nc4ccccc4[nH]3)nc2c1 | 36.1% (active) |
| CC(C(=O)N(C)CC(=O)Nc1ccccc1C(F)(F)F)N1C(=O)c2ccccc2C1=O (stereo not drawn) | -1.08% (inactive) |
| Cc1ccc(S(=O)(=O)Nc2nc(C)cc(N/N=C/c3ccc(O)cc3)n2)cc1 | 31.1% (active) |
| O=[N+]([O-])c1ccc2oc(-c3cccc(O)c3)nc2c1 | 15.8% (inactive) |
| CCC(C)(C)c1ccc(Oc2ccc(NC(=O)COC(=O)C3=COCCO3)cc2)cc1 | -7.05% (inactive) |
| O=c1[nH]c2c(c(=O)n1-c1ccccc1)CCO2 | 6.88% (inactive) |
| CSc1ncccc1C(=O)Nc1nc2ccc(F)cc2s1 | 8.2% (inactive) |
| COc1ccc(C2=NS(=O)(=O)N(C)C(C(=O)N(C)Cc3ccccc3)=C2)cc1 | 34% (active) |
| CCN(CC)c1ccc(C(=O)NNC(=O)CCc2nc3ccccc3c(=O)[nH]2)cc1 | 30.9% (active) |
| COc1ccc(/C=N/Nc2nc(-c3ccc(C)cc3)c(C#N)c(=O)[nH]2)cc1 | 10% (inactive) |
| CCc1nc2cccnc2n1-c1ccc(C(=O)O)cc1 | 0.86% (inactive) |
| S=C(NCC1CCCO1)N1CCN(c2ccc(Cl)c(Cl)c2)CC1 (stereo not drawn) | -2.84% (inactive) |
| O=C1C=C(c2ccnc3cc(Cl)ccc23)C[C@@H](c2ccc3c(c2)OCO3)C1 | 1.34% (inactive) |
| CCOC(=O)C(CC)Sc1ncnc2c1nnn2-c1ccc(F)cc1 (stereo not drawn) | 11.2% (inactive) |
| O=S(=O)(c1ccc(SCc2ccc(Br)cc2)nc1)N1CCOCC1 | 0.32% (inactive) |
| CCc1cc(=O)oc2c(C)c(OCC(=O)N3CC[C@@]4(O)CCCC[C@H]4C3)ccc12 | 7.84% (inactive) |
| CCNC(=O)c1ccc(OCC(=O)Nc2ccc(F)cc2)c(OC)c1 | 0.63% (inactive) |
| Cc1ccc(C)c(-n2ccnc2SCC(N)=O)c1 | -8.54% (inactive) |
| O=C(O)c1ccc(N/N=C/c2ccc3ncccc3c2)cc1 | 34% (active) |
| O=C(Nc1nnc(Cc2ccc(Cl)cc2)s1)c1ccncc1 | 16.2% (inactive) |
| NC(=O)c1nsc(C(=O)N(CCCN2CCOCC2)C(C(=O)NC2CCCCC2)c2ccc(Cl)cc2)c1N (stereo not drawn) | 3.02% (inactive) |
| CCc1nnc(NC(=O)[C@@H](NC(=O)c2cccc(C)c2)C(C)C)s1 | -6.25% (inactive) |

| Compound | inhibition |
| --- | --- |
| COc1ccc(C2CC(=O)Oc3ccc(C(C)(C)C)cc32)cc1 (stereo not drawn) | 10.2% (inactive) |
| Cc1ccccc1C(=O)Nc1ccccc1Sc1ccccc1 | -10.9% (inactive) |
| Cc1ccc(Cc2nnc(SCC(=O)Nc3ccc(C)cc3C)[nH]c2=O)cc1 | 4.83% (inactive) |
| CCN(C[C@H]1N[C@@](CC)(C(=O)OC)[C@H]2C(=O)N(C)C(=O)[C@@H]12)C(=O)Nc1ccc(F)cc1 | 0% (inactive) |
| Cc1cc(=O)[nH]c(N/N=C/c2ccc3c(c2)OCCO3)n1 | 46.9% (active) |
| O=C1N=C(N2CCOCC2)S/C1=C\C=C/c1ccccc1 | 31.1% (active) |
| CN(C)S(=O)(=O)c1cccc(NC(=O)COc2ccc3ccccc3c2)c1 | 0.32% (inactive) |
| Cc1ccc(C(=O)N/C(=C/C=C/c2ccccc2)C(=O)NCc2ccco2)cc1 | 48.9% (active) |
| O=C(Nc1ccc(C(=O)O)cc1)/C(=C\c1ccccc1)NC(=O)c1ccc(Br)cc1 | -8.77% (inactive) |
| CCOC(=O)c1ccccc1NC(=S)N1CCC(C(N)=O)CC1 | -2.65% (inactive) |
| O=C(NCc1ccccc1Cl)C1CCC(CNc2c(N3CCCCC3)c(=O)c2=O)CC1 (stereo not drawn) | 4.69% (inactive) |
| COc1cc(/C=N/NC(=O)Nc2ccccc2)ccc1OCCOc1ccccc1C | 18.8% (inactive) |
| O=C1N=C(N2CCc3ccccc3C2)S/C1=C\c1ccc(O)cc1 | 33.1% (active) |
| O=C(NN=CC=Cc1ccccc1)C(O)C(O)C(=O)NN=CC=Cc1ccccc1 (stereo not drawn) | 20.2% (inactive) |
| CCOC(=O)C1(CCOc2ccccc2)CCN(C(=O)c2cncs2)CC1 | 3.14% (inactive) |
| CC(C)Cc1nc(Cl)c(C#N)c2c1CCC2 | -7.66% (inactive) |
| Cc1cc(OCCCC(=O)NCCN2C(=O)S/C(=C\c3cccnc3)C2=O)ccc1Cl | 11.2% (inactive) |
| CC(=O)N1CCOc2ccc(S(=O)(=O)N3CCN(c4cccc(C(F)(F)F)c4)CC3)cc21 | 6.9% (inactive) |
| Cc1ccccc1CCNC(=O)C1CCC(=O)N(Cc2ccc(Cl)cc2)C1 (stereo not drawn) | -2.1% (inactive) |
| COc1ccc(N/N=C2/CCCCC2=O)cc1 | 1.13% (inactive) |
| COc1ccc(Cl)cc1C=CC=NNC(=O)c1ccncc1 | 50% (active) |
| O=c1c2ccccc2nc2n1C(CSCc1ccccc1)CS2 (stereo not drawn) | 2.03% (inactive) |
| COc1cccc2[nH]c(C(=O)NCCc3ccccc3)cc12 | 2.15% (inactive) |
| Cc1ccc(C)c(NC2=NCC(=O)N2c2ccc3c(c2)OCCO3)c1 | -1.83% (inactive) |

| Compound | inhibition |
| --- | --- |
| CCc1ccc2c(c1)cc(CN(C(=S)Nc1ccccc1Cl)C1CC1)c1nnnn12 | 3.4% (inactive) |
| COc1ccc(C(N)c2csc(NC(=O)Nc3cccc(C(F)(F)F)c3)n2)cc1 (stereo not drawn) | -1.33% (inactive) |
| COc1ccc2nc(NC(=O)c3ccc(Br)s3)sc2c1 | 32.7% (active) |
| CCOc1cc(/C=C2\SC(N3CCCCC3)=NC2=O)ccc1O | 24.1% (inactive) |
| CC1CCCCC1NC(=O)COC(=O)Cc1ccc(Cl)cc1 (stereo not drawn) | 3.03% (inactive) |
| COc1ccc(CN(C)C(=O)c2cc(-c3ccc(C)cc3C)nc3ccccc23)c(OC)c1OC | 0% (inactive) |
| CCOc1cccc2cc(C(=O)OCC(=O)Nc3c(C)cccc3CC)c(=O)oc12 | 11.9% (inactive) |
| COCCNC(=S)N(CCc1c(C)[nH]c2ccc(C)cc12)Cc1cccnc1 | 0% (inactive) |
| O=C1CCCC2=C1C(c1cccs1)n1nc(SCc3ccccc3)nc1N2 (stereo not drawn) | 19.9% (inactive) |
| NCCCCCC(=O)N/N=C/c1ccc2nccnc2c1 | 26.5% (inactive) |
| COC(=O)c1cnn2c(C(F)(F)F)cc(-c3ccco3)nc12 | 16.7% (inactive) |
| COc1ccc(/C=C(/NC(=O)c2ccccc2)C(=O)Nc2cccc(C(=O)O)c2)cc1 | 29.7% (inactive) |
| CC(C)Nc1ccc(-n2nc3ccccc3[n+]2[O-])cc1 | 21.6% (inactive) |
| COc1ccc(-c2cc3ccc(OCc4nn[nH]n4)cc3oc2=O)cc1 | 34.6% (active) |
| Cc1cc(C)cc(OCC(=O)NNC(=O)c2cc3ccccc3oc2=O)c1 | 11.9% (inactive) |
| O=C1NC(c2ccccc2)=NC1(Nc1ccccn1)C(F)(F)F (stereo not drawn) | -8.86% (inactive) |
| Cc1cc(C=O)c(C)n1-c1ccc(NC2CCCCC2)c([N+](=O)[O-])c1 | 0.62% (inactive) |
| Cc1cccc(C)c1-n1c(C)cc(/C=C2\C(=O)NN(c3ccccc3)C2=O)c1C | 33% (active) |
| COc1ccc2[nH]c(C(=O)N/N=C/c3cc(OC)c(OC)c(OC)c3)cc2c1 | 63% (active) |
| O=C(Nc1sc2c(c1-c1nc3ccccc3[nH]1)CCCC2)C1CC1 | 12.9% (inactive) |
| CCOC(=O)N1CCN(C(=O)Cn2cnc3ccccc3c2=O)CC1 | 2.24% (inactive) |
| O=C(c1ccco1)N1CCN(Cc2cccc(C(F)(F)F)c2)CC1 | -0.77% (inactive) |
| CC(=O)Nc1ccc(S(=O)(=O)NCC(=O)OCC(=O)c2ccc[nH]2)cc1 | 4.57% (inactive) |
| c1ccc(-n2nnnc2N2CCOCC2)cc1 | 2.54% (inactive) |

| Compound | inhibition |
| --- | --- |
| COc1ccc(-c2cc(C(=O)NC(Cc3c[nH]c4ccccc34)C(=O)O)c(C)o2)cc1OC (stereo not drawn) | 1.44% (inactive) |
| CCc1nnc(NC(=O)c2cc(S(=O)(=O)N3CCN(CC)CC3)ccc2Cl)s1 | 7.27% (inactive) |
| CCOC(=O)c1sc(-c2cccc([N+](=O)[O-])c2)cc1N | 5.1% (inactive) |
| COc1ccc(Cl)cc1C(=O)NNC(=S)NC(=O)/C=C/c1ccco1 | 5.35% (inactive) |
| Clc1cccc(-c2nc3nc4ccccc4nc3n2Cc2ccco2)c1 | 33.2% (active) |
| CCN(CC)c1ccc(/C=N/NC(=O)CNC(=O)c2cccnc2)cc1 | 33.1% (active) |
| CCOC(=O)CN(C(=O)CN1CCOCC1)c1ccc(Br)cc1 | 9.62% (inactive) |
| COc1ccc(/C=C/C(=O)c2cc(Br)ccc(=O)c2O)cc1 | 55.6% (active) |
| O=C(CN1CCN(Cc2ccccc2)CC1)Nc1ccc(F)c(F)c1 | -9.79% (inactive) |
| CCCN(C(=O)CSc1nnc(N)s1)c1c(N)n(Cc2ccccc2)c(=O)[nH]c1=O | 2.63% (inactive) |
| CSc1nc2ccccc2cc1/C=C(\C#N)c1ccc(Cl)cc1Cl | 12.3% (inactive) |
| COc1ccc(C(=O)CCC(=O)Nc2cccnc2)c(OC)c1 | -6.9% (inactive) |
| COc1ccc2ccccc2c1CNCc1ccccn1 | -14.6% (inactive) |
| COC(=O)N/N=C/c1c[n+]([O-])c2ccccc2[n+]1[O-] | 32.6% (active) |
| CN(CCO)c1ccc(/C=N/Nc2nncc3ccccc23)cc1 | 15.2% (inactive) |
| CN(CCc1ccccc1)C(=O)c1cccc(NC(=O)Cc2cccc(NC(=O)C3CCCN(C(=O)C4CCC4)C3)c2)c1 (stereo not drawn) | 4.55% (inactive) |
| C=CCOC(=O)C1=C(C)N=C2SCCC(=O)N2C1/C=C/c1ccccc1OC (stereo not drawn) | 6.07% (inactive) |
| Cc1ccc2nc(Nc3ncc4c(n3)CC(C)(C)CC4=O)nc(C)c2c1 | 1.22% (inactive) |
| COc1ccc(-c2ccc(Nc3ccc(S(=O)(=O)N4CCCC4)cc3)nn2)cc1OC | 50.4% (active) |
| COc1cc(OC)cc(C(=O)N[C@H](C(=O)Nc2nc3ccccc3[nH]2)C(C)C)c1 | 12.4% (inactive) |
| COC(=O)c1cccc(NC(=O)CSc2nc(C)cc(=O)[nH]2)c1 | -11.5% (inactive) |
